# Screens as filed in PubChem.
# This excerpt belongs to a sample that is enriched for hits.
# IDE exosite FP = exo-site inhibitors of human IDE, primary screen, biochemical, fluorescence anisotropy, probe displacement; Insulin-degrading enzyme (Homo sapiens), P14735; purified IDE, FL-6b probe fluorescence polarization; active compounds read low; z-score at 20 µM; 17,000 tested, 6.3% active; AID 1259349, 2017;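 active = z-score of -3 or lower, meaning strong loss of probe binding signal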;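 also: His-tagged human IDE residues 42-1019 made in E. coli with 30 nM FL-6b probe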
# Target sequence (P14735 42-1019 limits assumed): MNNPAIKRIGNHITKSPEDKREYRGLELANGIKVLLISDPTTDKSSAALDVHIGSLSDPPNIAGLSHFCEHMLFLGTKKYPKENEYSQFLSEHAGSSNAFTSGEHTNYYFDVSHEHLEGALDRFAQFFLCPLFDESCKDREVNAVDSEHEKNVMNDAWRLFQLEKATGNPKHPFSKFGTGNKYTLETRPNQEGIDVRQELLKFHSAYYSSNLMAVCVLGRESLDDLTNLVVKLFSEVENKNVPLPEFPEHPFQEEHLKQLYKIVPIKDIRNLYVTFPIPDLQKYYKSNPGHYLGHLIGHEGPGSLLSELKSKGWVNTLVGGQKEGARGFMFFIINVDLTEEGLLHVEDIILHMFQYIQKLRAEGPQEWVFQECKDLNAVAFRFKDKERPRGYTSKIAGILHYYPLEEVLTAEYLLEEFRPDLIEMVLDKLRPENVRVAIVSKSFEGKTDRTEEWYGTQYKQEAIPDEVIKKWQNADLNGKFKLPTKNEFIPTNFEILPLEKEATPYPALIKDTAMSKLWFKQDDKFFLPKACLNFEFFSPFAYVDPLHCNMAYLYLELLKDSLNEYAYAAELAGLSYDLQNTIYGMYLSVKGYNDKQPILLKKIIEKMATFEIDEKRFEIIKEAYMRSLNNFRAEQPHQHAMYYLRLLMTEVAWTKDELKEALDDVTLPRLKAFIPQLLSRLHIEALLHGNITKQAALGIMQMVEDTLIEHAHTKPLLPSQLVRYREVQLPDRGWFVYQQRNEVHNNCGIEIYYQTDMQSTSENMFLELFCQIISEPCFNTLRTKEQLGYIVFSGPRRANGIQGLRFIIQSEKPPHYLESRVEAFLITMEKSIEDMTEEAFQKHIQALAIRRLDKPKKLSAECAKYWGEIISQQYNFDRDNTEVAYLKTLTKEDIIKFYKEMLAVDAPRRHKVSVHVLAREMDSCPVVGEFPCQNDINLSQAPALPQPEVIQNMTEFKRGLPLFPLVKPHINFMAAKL
# * marks the source's active call; other numbers are inactive results.
SMILES,IDE exosite FP
CC(=O)N1CCCCN2[C@H](CO)[C@@H](c3ccc(-c4cccc(C)c4)cc3)[C@@H]2C1,-3.48*
CNC[C@@H]1OCCCC[C@@H](C)Oc2ccc(NS(=O)(=O)c3ccc(F)cc3)cc2C(=O)N([C@@H](C)CO)C[C@H]1C,0.193
COc1ccc(-c2ccc([C@H]3[C@H](CO)N4C(=O)CN(C(=O)Cc5ccccn5)C[C@@H]34)cc2)cc1,-1.31
O=C(Nc1ccccc1F)N1CCCCN2[C@H](C1)[C@@H](c1ccc(C3=CCCC3)cc1)[C@@H]2CO,5
CO[C@H](CN(C)C(=O)c1cnccn1)[C@H](C)CN([C@@H](C)CO)S(=O)(=O)c1ccccc1,0.567
O=C(Cc1ccccc1)N1CC(=O)N2[C@@H](CO)[C@H](c3ccc(C#CCc4ccccc4)cc3)[C@@H]2C1,-1.33
O=C(c1cccc(F)c1)N1CC2(C1)[C@H](c1ccccc1)[C@@H](CO)N2C(=O)C1CCCCC1,-1.74
CCS(=O)(=O)N1CC(=O)N2[C@H](CO)[C@@H](c3ccc(C#Cc4ccc(F)cc4)cc3)[C@@H]2C1,1.81
O=C1CN(S(=O)(=O)Cc2ccccc2)C[C@@H]2[C@H](c3ccc(C#Cc4ccccc4)cc3)[C@@H](CO)N12,0.806
C[C@@H](NC(=O)C[C@H]1CC[C@@H]2[C@@H](COc3ccc(NC(=O)C4CCOCC4)cc3C(=O)N2C)O1)c1ccccc1,-1.66
COCCNC(=O)C[C@@H]1CC[C@H]2[C@@H](COC[C@H](O)CN2S(=O)(=O)c2ccccc2F)O1,-0.106
O=C(Nc1ccccc1)N1CCCCN2[C@H](C1)[C@@H](c1ccc(C#Cc3ccccc3)cc1)[C@@H]2CO,0.189
CN1[C@@H]2c3ccc(-c4ccccc4F)c(=O)n3C[C@@H]2[C@@H](CO)[C@@H]1C(=O)Nc1nccs1,1.43
COCC(=O)N1CC(=O)N2[C@H](CO)[C@H](c3ccc(C#CC4CCCC4)cc3)[C@@H]2C1,1.36
Cc1ccccc1-c1ccc([C@H]2[C@@H](CO)N3CCCCN(C(=O)Nc4ccccc4)C[C@@H]23)cc1,-1.37
OC[C@H]1[C@@H](c2ccc(-c3ccc(F)cc3)cc2)[C@H]2CN(Cc3cccnc3)CCCCN21,3.43
C[C@@H]1CN([C@H](C)CO)C(=O)c2ccccc2-c2ccccc2CO[C@H]1CN(C)C(=O)Nc1ccnc(N2CCOCC2)c1,0.433
O=C(c1ccncc1)N1CC(=O)N2[C@H](C1)[C@@H](c1ccc(-c3ccccc3)cc1)[C@@H]2CO,-6.83*
COc1ccccc1-c1ccc([C@H]2[C@@H](CO)N3CCCCN(S(=O)(=O)c4cn(C)cn4)C[C@@H]23)cc1,0.396
COc1ccc(C#Cc2ccc([C@@H]3[C@H](CO)N4CCCCN(Cc5ccncc5)C[C@@H]34)cc2)cc1,1.17
COc1cc(CN2[C@@H]3CNC[C@H]2C3c2ccc(-c3ccccc3)cc2)cc(OC)c1 (stereo partly specified),-2.36
O=C(C1CCOCC1)N1CC(=O)N2[C@H](CO)[C@@H](c3ccc(-c4ccccc4F)cc3)[C@H]2C1,2.89
CC(=O)N(C)C[C@H]1[C@@H](c2ccc(-c3ccc(C#N)cc3)cc2)[C@@H](CO)N1C(C)=O,1.35
COc1ccccc1-c1ccc(C2[C@@H]3CN(Cc4nccs4)C[C@H]2N3)cc1 (stereo partly specified),-0.0593
O=C(Nc1ccc(F)cc1)N1CC(=O)N2[C@H](CO)[C@H](c3ccc(C#Cc4cccnc4)cc3)[C@H]2C1,0.579
SMILES,IDE exosite FP
O=C(c1cccc(F)c1)N1CC(=O)N2[C@H](CO)[C@@H](c3ccc(C#Cc4ccc(F)cc4)cc3)[C@H]2C1,2.08
COc1cccc(-c2ccc(C3[C@H]4CNC[C@@H]3N4C(=O)Nc3ccc4c(c3)OCO4)cc2)c1 (stereo partly specified),-2.84
N#C[C@H]1[C@H](c2ccccc2C2=CCCCC2)[C@@H](CO)N1C(=O)C1CCOCC1,3.52
COc1ccccc1-c1ccc([C@@H]2[C@@H](CO)N3CCCCN(C(=O)c4ccncc4)C[C@H]23)cc1,-0.658
Cc1ccccc1S(=O)(=O)N1CC(=O)N2[C@@H](CO)[C@H](c3ccc(C#CCC4CCCC4)cc3)[C@@H]2C1,4.98
OC[C@H]1[C@H](c2ccc(C#Cc3ccccc3)cc2)[C@@H]2CN(CC3CCOCC3)CCCCN12,-3.58*
O=C(Cc1ccccn1)N1CC2(C1)[C@@H](c1ccccc1)[C@@H](CO)N2C(=O)c1ccncc1,-3.29*
CCCC#Cc1ccc([C@H]2[C@@H](CO)N(C(C)=O)[C@H]2CN(C)S(C)(=O)=O)cc1,0.228
N#C[C@H]1[C@@H](c2ccccc2)[C@H](CO)N1C(=O)c1cccnc1,3.62
Cc1ccc(-c2ccc([C@H]3[C@@H](CO)N4CCCCN(C(=O)c5ccncc5)C[C@@H]34)cc2)cc1,0.15
CN(C)C(=O)c1cccc(-c2ccc3c(c2)[C@@H]2[C@@H](CCN2C(=O)Nc2ccc(F)cc2)[C@H](CO)N3C)c1,0.882
COc1ccc(-c2ccc([C@@H]3[C@H]4CN(C(=O)C5CC5)CC(=O)N4[C@H]3CO)cc2)cc1,-2.39
c1cncc(-c2ccc(C3[C@@H]4CN(Cc5ccc6c(c5)OCO6)C[C@H]3N4)cc2)c1 (stereo partly specified),-1.07
O=C(Cc1ccccc1)N1CC(=O)N2[C@@H](CO)[C@@H](c3ccc(C#CCc4ccccc4)cc3)[C@@H]2C1,-3.96*
CC(C)c1cn(CC[C@@H]2CC[C@@H](NS(=O)(=O)c3ccc(F)cc3)[C@@H](CO)O2)nn1,3.37
c1ccc(CN2[C@@H]3CNC[C@H]2C3c2ccc(-c3cccnc3)cc2)nc1 (stereo partly specified),1.71
CC(=O)N1CCCCN2[C@H](C1)[C@H](c1ccc(-c3ccccc3)cc1)[C@@H]2CO,0.469
CCS(=O)(=O)Nc1ccc2c(c1)C(=O)N(C)[C@H]1CC[C@@H](CC(=O)NCc3ccc(OC)cc3)O[C@@H]1CO2,-4.24*
COCC(=O)N1CC(=O)N2[C@@H](CO)[C@H](c3ccc(C#Cc4cccc(OC)c4)cc3)[C@@H]2C1,-4.95*
Cc1ccccc1-c1ccc([C@H]2[C@@H](CO)N3CCCCN(S(=O)(=O)c4cn(C)cn4)C[C@@H]23)cc1,-3.44*
OC[C@@H]1[C@@H](c2ccc(-c3cccc(F)c3)cc2)[C@@H]2CN(Cc3cncnc3)CCCCN12,0.632
N#C[C@H]1[C@@H](c2ccc(C#Cc3ccccc3F)cc2)[C@@H](CO)N1C(=O)C1CCOCC1,-3.66*
Cc1cccc(-c2ccc([C@H]3[C@H]4CN(C(=O)c5ccccc5)CC(=O)N4[C@H]3CO)cc2)c1,-0.716
Cc1cccc(-c2ccc([C@H]3[C@@H](CO)N4C(=O)CN(S(=O)(=O)c5cccc(F)c5)C[C@@H]34)cc2)c1,3.34
CCC(=O)N1CC2(C1)CN(Cc1cccc(Cl)c1)[C@H](CO)c1[nH]c3cc(OC)ccc3c12,-2.34
SMILES,IDE exosite FP
CC(C)CC#Cc1ccc([C@H]2[C@H](CO)N3C(=O)CN(C(=O)Cc4ccccc4)C[C@@H]23)cc1,1.86
N#C[C@H]1[C@@H](c2ccc(C#Cc3cccc(F)c3)cc2)[C@H](CO)N1C(=O)C1CCC1,3.26
CCC(=O)N1CCCCN2[C@H](C1)[C@H](c1ccc(C#Cc3ccccc3)cc1)[C@@H]2CO,-4.62*
CC(=O)N1CCCCN2[C@H](CO)[C@H](c3ccc(-c4ccc(C)cc4)cc3)[C@@H]2C1,0.446
O=C(c1cccc(F)c1)N1CC(=O)N2[C@H](CO)[C@@H](c3ccc(-c4ccccc4)cc3)[C@@H]2C1,-0.162
O=C(c1cccc(F)c1)N1CC(=O)N2[C@H](CO)[C@H](c3ccc(/C=C/c4ccccc4)cc3)[C@@H]2C1,-2.7
COc1ccccc1-c1ccc([C@H]2[C@@H](CO)N3CCCCN(C(=O)c4cccnc4)C[C@@H]23)cc1,0.242
O=C(c1cccc(F)c1)N1CC(=O)N2[C@@H](CO)[C@H](c3ccc(C#Cc4ccc(F)cc4)cc3)[C@@H]2C1,3.35
